Vaccinia Venus: inhibitors of vaccinia virus (Venus reporter); Vaccinia virus Venus reporter expression, fluorescence; Potency, µM (series often up to 36.5 µM), usual class: inhibitors; 0.46% of 330,000 active; AID 720580; calls by dose curve; tested in A549 cells; also: nearly all actives have a fitted effect of over 30% in size
FBPA Giardia inh: Giardia lamblia aldolase inhibition. A8B2U2. purified Giardia FBPA. Potency, µM (highest dose often 59.6 µM), actives largely listed as inhibitors. 0.71% of 290,000 active. AID 2451; active = well fitted inhibition curve with a large enough effect; inconclusive = small, poorly fitted or top-dose-only effect, or effect the other way; also: nearly all actives have a fitted effect of over 55% in size
Target sequence (A8B2U2 whole entry, looked up): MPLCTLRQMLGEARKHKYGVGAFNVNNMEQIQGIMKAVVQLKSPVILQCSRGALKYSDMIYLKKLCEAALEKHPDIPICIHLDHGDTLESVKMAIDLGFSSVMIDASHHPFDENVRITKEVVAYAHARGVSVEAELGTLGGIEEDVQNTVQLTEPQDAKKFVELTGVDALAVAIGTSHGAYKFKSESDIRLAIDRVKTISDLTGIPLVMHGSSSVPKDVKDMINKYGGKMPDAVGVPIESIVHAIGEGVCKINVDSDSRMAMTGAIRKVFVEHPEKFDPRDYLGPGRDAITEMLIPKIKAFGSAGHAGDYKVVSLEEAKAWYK
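Giardia FBPA (40 nM reagent) was preincubated 10 min at RT with compound (up to 57.5 uM final), then substrate plus GAPDH/TPI/NAD/arsenate coupling system with diaphorase/resazurin was added; resorufin fluorescence (525/598 nm) was read after 20 min.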
Vaccinia mCherry: inhibitors of vaccinia virus infection (mCherry reporter signal) | 0.63% of 310,000 active | Vaccinia virus mCherry reporter infection, fluorescence | AID 720579 | Potency, µM (doses to about 36.5 µM), hits mostly inhibitors; calls by dose curve; tested in A549 cells; also: nearly all actives have a fitted effect of over 35% in size
FMDV inh: foot and mouth disease virus antiviral activity | FMDV antiviral cell-based qHTS | Potency, µM (top dose mostly 57.9 µM), actives largely listed as inhibitors | 1.2% of 410,000 active; calls by dose curve; tested in HEK293T cells; also: read-out not given here; nearly all actives have a fitted effect of over 45% in size
Of the large screens only hits and unclear results are named; the others gave an inactive call. A selection: hits, their analogues and other compounds. The true share with any hit is near 2.2%.

Cc1oc(-c2ccc3c(c2)OCCO3)cc1C(=O)O	FMDV inh 2.2µM
Cc1ncsc1C(=O)N1CCCC(C(=O)c2ccc3ccccc3c2)C1 (stereo not drawn)	Vaccinia mCherry inconclusive, FMDV inh 28µM
OCc1ccc(-c2ccc(-c3ccc(CO)s3)o2)s1	none (no result: Vaccinia Venus, Vaccinia mCherry)
COc1cc2c(cc1OC)C(c1oc(-c3ccc(-c4cc(Cl)ccc4Cl)o3)cc1C)=NCC2	none (no result: FBPA Giardia inh, FMDV inh)
Oc1cccc(Nc2cc(-c3ccccc3)ncn2)c1	none (no result: FBPA Giardia inh)
Cc1oc(-c2ccccc2Cl)nc1CS(=O)CC(=O)N1CCN(c2cccc(C(F)(F)F)c2)CC1 (stereo not drawn)	none (no result: FBPA Giardia inh)
COCc1c(C(=O)NC2CCCC2)cnn1-c1nccc(-c2cc(C)sc2C)n1	none (no result: FBPA Giardia inh)
COC(=O)c1sccc1S(=O)(=O)N(CC(=O)Nc1cc(C)ccc1C)c1ccc(C)c(C)c1	none (no result: FBPA Giardia inh)
CC1(C)CC(C(=O)N2CCOc3ccc(CN4CCC(Oc5cccnc5)CC4)cc3C2)CCO1 (stereo not drawn)	none (no result: FBPA Giardia inh)
CCCCn1c(CCl)nc2cc(S(=O)(=O)N3CCOCC3)ccc21	FMDV inh 32µM (no result: FBPA Giardia inh)
COc1ccccc1-c1nnc(NC(=O)CCS(=O)(=O)c2ccccc2)o1	Vaccinia Venus inconclusive, Vaccinia mCherry 8.9µM (no result: FBPA Giardia inh)
COc1ccc(-c2[nH]ncc2CN2CCOc3c(cc(-c4cccc(OC)n4)cc3OC)C2)cc1	none (no result: FBPA Giardia inh)
Cc1ccc2[nH]c(C(=O)NCc3nc(-c4cccc(NC(=O)c5cc(C)oc5C)c4)oc3C)cc2c1	none (no result: FBPA Giardia inh)
CC(C)Oc1ccc(Br)cc1/C=N\NC(N)=S	Vaccinia Venus 7.94µM, Vaccinia mCherry 5.62µM, FMDV inh inconclusive
O=C(Nc1ccc(Cl)cc1)C1CCCCN1S(=O)(=O)c1ccccc1 (stereo not drawn)	Vaccinia Venus 10µM, Vaccinia mCherry inconclusive, FMDV inh inconclusive (no result: FBPA Giardia inh)
O=Cc1ccc(CS)cc1	none (no result: FBPA Giardia inh, FMDV inh)
CC(=O)Oc1cc2c(c(C)c1OC(C)=O)CC=C1[C@]3(C)CC[C@]4(C)CC[C@@](C)(C(=O)O)CC4[C@]3(C)CC[C@]12C (stereo partly drawn)	FMDV inh 35.5µM
Cc1cc(C)nc(/N=C(\N)Nc2ccc(OCc3ccccc3)cc2)n1	Vaccinia Venus inconclusive, Vaccinia mCherry inconclusive, FMDV inh 28µM
Cc1noc(C)c1-c1ccc2ncnc(NCc3ccccc3Cl)c2c1	none (no result: Vaccinia Venus, Vaccinia mCherry, FMDV inh)
COCCn1c(C)cc(C(=O)CSc2ccc(NC(C)=O)cc2)c1C	none (no result: Vaccinia Venus, Vaccinia mCherry)
COc1ccccc1-c1nnc(NC(=O)c2ccc(S(=O)(=O)N(C)C)cc2)o1	Vaccinia Venus inconclusive
CCCCS(=O)(=O)CC(COc1ccccc1)OC(=O)c1ccccc1 (stereo not drawn)	Vaccinia Venus 7.94µM (no result: Vaccinia mCherry)
Cc1cccc(/C=C(\c2nc3ccccc3[nH]2)S(=O)(=O)c2ccccc2)c1	Vaccinia Venus inconclusive, Vaccinia mCherry inconclusive, FMDV inh 8.91µM
COc1ccc(NC(=O)C2CC(c3c(F)cccc3Cl)=NO2)cc1 (stereo not drawn)	none (no result: Vaccinia Venus, Vaccinia mCherry)
CCC1CN(CCNC(=O)c2cc3ccccc3oc2=O)Cc2cc(OC)ccc2O1 (stereo not drawn)	none (no result: FBPA Giardia inh)
CC(=O)Nc1ccc(/C=C/c2ccnc3ccccc23)cc1[N+](=O)[O-]	none (no result: FBPA Giardia inh, FMDV inh)
Oc1c(CN2CCOCC2)cc(COCc2ccccc2)c2cccnc12	Vaccinia Venus inconclusive, Vaccinia mCherry 7.1µM
COc1cc2c(cc1OC)C(c1ccc(-c3cc(Cl)ccc3Cl)o1)=NCC2	FMDV inh 18µM
CC1O[C@@H](OC2CC(O)[C@@]3(CO)C4C(O)C[C@@]5(C)C(C6=CC(=O)OC6)CC[C@]5(O)C4CC[C@]3(O)C2)C(O)C(O)C1O (stereo partly drawn)	Vaccinia Venus 0.28µM, Vaccinia mCherry 0.32µM
Oc1c(C(c2ccccn2)N2CCC(Cc3ccccc3)CC2)cc(Cl)c2cccnc12 (stereo not drawn)	Vaccinia Venus inconclusive, FBPA Giardia inh inconclusive, Vaccinia mCherry inconclusive, FMDV inh 22µM
Cc1ccccc1OCC(O)CNC1CCC(NCC(O)COc2ccccc2C)CC1 (stereo not drawn)	Vaccinia Venus 10µM, Vaccinia mCherry 3.16µM, FMDV inh inconclusive
CCOC(=O)C(NC(=O)CC(C)C)(Nc1sc(C)c(CC)c1C#N)C(F)(F)F (stereo not drawn)	none
Cc1nc(C)c(C(=O)N2CCc3c(cnc(C)c3CNC(=O)c3cncs3)C2)s1	none (no result: FBPA Giardia inh)
N#CC(C#N)=C1c2cc(S(=O)(=O)NCCO)ccc2-c2ccc(S(=O)(=O)NCCO)cc21	FBPA Giardia inh inconclusive
COc1ccc(C(=O)/C=C/C(=O)N(CC(=O)NC2CCCCC2)Cc2ccccc2OC)c(O)c1	Vaccinia mCherry inconclusive, FMDV inh 7.94µM
C[N+]1(CC(=O)c2ccc(Cl)c(Cl)c2)CCOCC1	none (no result: FBPA Giardia inh, FMDV inh)
CSC1=C(C#N)C(=O)NC(c2ccc(Cl)cc2)S1 (stereo not drawn)	FMDV inh 20µM
CC(=O)Nc1ccc(SCC(=O)c2cc(C)n(Cc3cccs3)c2C)cc1	FMDV inh 22µM
Cc1ccc(-c2nnc(NC(=O)CCS(=O)(=O)c3ccc(F)cc3)o2)c(C)c1	none (no result: FBPA Giardia inh)

From PubChem BioAssay
